Where “and” joins values, the source holds several entries; their conditions need not be identical. Equal values may be shown once. This is part of a sample that, as a whole, favours compounds with a hit. Of some 83,000 tested, about 20% had one in any assay.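 Interpretation: 100, growth as untreated; towards 0, rising growth inhibition; 0, no net growth; 0 to -100, cell death. Compounds scoring below 10 were considered active.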 Values without a mark were called inactive. Calls of active or inactive are those of the source.
These compounds were tested on HL-60(TB) leukemia (assay: NCI-60 one-dose screen, 48 h (100 = growth as untreated, 0 = no growth, -100 = all killed)). Conditions: 10 µM unless noted.

Row | Structure (SMILES) | growth
1 | COc1cccc(C(=O)NNc2nc(N3CCN(C4CCCCC4)CC3)nc(N3CCN(C(c4ccccc4)c4ccccc4)CC3)n2)c1 | 18.5%
2 | COCCNC(C(=O)c1ccccc1)c1ccccc1 (configuration not stated) | 103%
3 | CC#Cc1nc2ccccc2c(=O)[nH]1 | 11.4%
4 | CN1C(=O)N(C)C2C1NN=c1s/c(=C\c3cccnc3)c(=O)n12 (configuration not stated) | 82.7%
5 | COc1ccc(C(=O)c2cc3c(N)c(C(=O)Nc4cccc(Cl)c4C)sc3nc2C)cc1 | -60.6% (active)
6 | CC(C)(C)c1cc(-c2nc3ccc(N4CCN(S(C)(=O)=O)CC4)cc3[nH]2)cc(C(C)(C)C)c1O | 90.2%
7 | O=C1OC(c2ccccc2)=N/C1=C\c1ccccc1 | 113%
8 | CC(C)(C)c1cc(NC(=O)Nc2ccc(-c3cn4c(n3)sc3cc(OCCN5CCOCC5)ccc34)cc2)no1 | 18.7% and 41%
9 | Cc1ccc(=O)[nH]n1 | 99.9% and 102%
10 | CN(C)CCNC(=O)c1cccc(-c2cnc3ccc(-c4ccc5c(c4)OCO5)nn23)c1 | 64.1%
11 | C=C[C@]1(C)C=C2C(=O)[C@@]3(O)OC(=O)[C@@]4(CCCC(C)(C)[C@H]34)[C@@]2(O)CC1 | -25% (active)
12 | O=c1oc2ccc(-c3ccc(F)cc3F)cc2c(=O)n1-c1ccc(Cl)c(C(F)(F)F)c1 | 1.69% (active)
13 | CCOC(=O)c1ccc(Nc2sc(C(=O)c3ccc(Br)cc3)c(N)c2C#N)cc1 | -2.85% (active)
14 | O=C(Nc1nc2ccc(C(=O)N3CCN(c4ccc(Cl)c(Cl)c4)CC3)cc2s1)c1ccc(NCCc2ccccc2)c([N+](=O)[O-])c1 | 101%
15 | O=C(Nc1ccc([N+](=O)[O-])cc1Cl)c1cc(Cl)ccc1O | -30.7% (active) and -30.9% (active)
16 | Oc1ccc(CN2CCC(N3CCCCC3)CC2)c2cccnc12 | 28.2%
17 | O=c1c2cc(F)ccc2sc2c(Nc3cccnc3)nc3ccccc3c12 | 88.5%
18 | CCCCCCOc1ccc(C2(Cl)c3ccccc3N(C)c3ccccc32)cc1 | 65.4%
19 | O=Nc1ccc(NO)c2ccccc12 | 108% and 26.9%
20 | CC[C@H](CC[C@@H](C)[C@H]1CC[C@H]2[C@@H]3CC=C4C[C@@H](O)CC[C@]4(C)[C@H]3CC[C@]12C)C(C)C | 125% and 100%
21 | Cc1ncc(C(=O)Nc2ccc(CN3CCN(C)CC3)c(C(F)(F)F)c2)cc1C#Cc1cnc(NC2CC2)c2ncccc12 | 34.1%
22 | CC(=O)OCC1OC(OC(C)=O)C(OC(C)=O)C(OC(C)=O)C1OC(C)=O (configuration not stated) | 120% and 101%
23 | Cn1cc(-c2csc(-c3c[nH]c4ccccc34)n2)c2cccnc21 | 11.5%
24 | CCN(CC)CCCC(C)Nc1nc(-c2ccc(OC)cc2)nc2cc(Cl)ccc12 (configuration not stated) | 51.8%
25 | O=C(c1ccccc1)c1ccc(Oc2ccc([N+](=O)[O-])cc2[N+](=O)[O-])cc1 | 43.6%
26 | Cc1ccc(N(CC2=NCCN2)c2cccc(O)c2)cc1 | 105%
27 | Oc1ccc(-c2nnc3c4[nH]ccc4ncn23)cc1 | 106%

Reference: PubChem BioAssay (NCI)
